Source: PubChem
p53null 39C tox – kills p53 null cells at the nonpermissive temperature; actives 0.97% (n = 55,000); Potency, µM (series often up to 46.1 µM), without a hit: at the top dose activity, negative = cell killing, usual class: cytotoxic; H1299 p53-null (neo) cells, 39C, ATPlite viability, 24 h; AID 904;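 further: 0% = DMSO only and -100% = full killing by 100 µM tamoxifen; nearly all actives have a fitted effect of over 50% in size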
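Temperature-shift cytotoxicity format: compound titrations on p53-null or A138V-expressing H1299 cells held 24 hr at 39C, cell ATP then measured, AC50 from Hill model.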
p53null 32C kill – p53 null cell cytotoxicity, permissive temperature; H1299-neo p53 null cells, ATP luminescence, 24 h, 32C; Potency, µM (titrated, usually from 46.1 µM), without a hit: at the top dose activity change, negative = cytotoxicity, most hits filed as cytotoxic; actives 0.62% (n = 55,000); AID 903;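 further: 0% = DMSO only and -100% = full killing by 100 µM tamoxifen; nearly all actives have a fitted effect of over 55% in size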
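AC50 values derive from Hill modelling of qHTS concentration-response data (up to 46 uM) in H1299-neo cells. Cells were treated 24 h at 32C following overnight attachment at 37C; viability was read as cellular ATP.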
mTORC1 inh – inhibitors of mTORC1 signaling in Tsc2-/- p53-/- MEF cells; Tsc2-/- p53-/- MEF, phospho-rpS6 immunofluorescence/PI, 24 h; Potency, µM (titrated, usually from 38.3 µM), for the others: at the top dose activity change, negative = inhibition, most hits filed as inhibitors; actives 0.78% (n = 44,000); AID 493208;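 further: plate controls were DMSO for no effect and rapamycin for full effect; nearly all actives have a fitted effect of over 50% in size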
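Readout is phospho-S6 Alexa 488 signal normalized to PI per well, reported as % active cells with thresholds set from rapamycin (7.5 nM) and DMSO controls. Cells: Tsc2-/-, p53-/- MEFs, 24 hrs compound at 37 C; PI cell number serves as viability.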
PMP22 txn prim – modulates PMP22 transcription in S16 Schwann cells. S16 Pmp22-F2sN Schwann cells, FLuc/NLuc coincidence luminescence, 24 h. Potency, µM (top dose mostly 57.5 µM), inactives show at the top dose activity change, negative = inhibition, most hits filed as inhibitors. actives 2% (n = 43,000); active means clear falling dose curves in both reporters; inconclusive means both reporters move, but less clearly or upward; inactive means either reporter flat; the % is the NLuc reporter signal
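S16 Schwann cells carrying FLuc/NLuc coincidence reporter in the Pmp22 3' UTR treated with compound 24 h at 37C; FLuc then NLuc luminescence read sequentially by dual-luciferase reagents.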
S16 F2sN tox – cytotoxicity in S16 Pmp22-F2sN Schwann cells; actives 0.48% (n = 43,000); S16 Pmp22-F2sN Schwann cells (luciferase reporters placed in the Pmp22 gene) viability, CellTiter-Glo, 24 h; Potency, µM (doses to about 57.5 µM), inactives show at the highest dose activity change, negative = cytotoxicity, usual class: cytotoxic; further: nearly all actives have a fitted effect of over 65% in size
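S16 Schwann cells carrying the Pmp22-F2sN reporter, seeded in 1536-well format, were exposed to library compounds for 24 h at 37C. Viability was read as CellTiter-Glo luminescence after 15 min at room temperature.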
Starred values were filed as active, the others as inactive; ? = inconclusive; . = no result shown; [ ] = another dose, or the depositor's remark. Shown are actives, neighbours in structure and some others; about 3.2% of the full set was active somewhere. Unless noted, the call rests on the fitted dose curve; in most records, active means well fitted curve in the direction sought with a large enough effect; inconclusive means small, poorly fitted or top-dose-only effect, or another doubt; inactive means no such curve, though single readings can be large; an effect the other way counts as inactive or inconclusive. Unless noted, on the % scale 0 is the no-effect control and ±100 the full control effect; potency means the concentration at half of the fitted maximal effect.

SMILES | p53null 39C tox | p53null 32C kill | mTORC1 inh | PMP22 txn prim | S16 F2sN tox
CC(C)CN(CCNC(=O)c1cn(C)c2ccc(S(=O)(=O)N3CCCC3)cc2c1=O)CC(C)C | 9% | -1% | -12% | -17% | -9%
COc1ccc2cc(-c3nc4ccc(C(=O)O)cc4[nH]3)c(=O)oc2c1 | -2% | 1.6µM* | -1% | -1% | -3%
O=C(Nc1cccc(C(F)(F)F)c1)Nc1ccc2snnc2c1 | ? | 36% | -21% | 9.5µM* | ?
Cc1cccc2c1N(CCOc1ccc(C(C)(C)C)cc1)C(=O)C2=O | . | -13% | . | . | .
CSc1n[nH]c(NCc2ccc(C)cc2)n1 | 11µM* | 20µM* | . | . | .
COc1cc(-c2nc3ccc(C)cn3c2Nc2ccc(Cl)cc2)ccc1O | 20µM* | 10% | 2% | ? | 3%
CCOc1ccc2nc(N3CCN(C(=O)c4ccc(S(=O)(=O)CC)cc4)CC3)sc2c1 | 19% | -13% | -5% | -26% | -28%
Cc1ccc(CN2c3ccccc3-c3nc(SCC(=O)Nc4c(C)cc(C)cc4C)ncc3S2(=O)=O)cc1 | -26% | -10% | -8% | ? | 28µM*
COc1cccc2sc(NC(=O)c3ccc4c(c3)OCCO4)nc12 | 7.9µM* | 7.9µM* | 10% | ? | 3%
CCc1nn2c(=O)cc(COC(=O)c3ccc(NC(=O)COc4ccc(C)cc4)cc3)nc2s1 | -1% | ? | 15% | 24% | 1%
COc1cccc(Nc2sc(C(=O)c3ccc(Cl)cc3)c(N)c2C(=O)NCc2ccc(C)cc2)c1 | 10% | -13% | ? | 8.9µM* | ?
CCN1C(=O)c2ccccc2Sc2ccc(NC(=O)Nc3ccc(C(C)=O)cc3)cc21 | -5% | -2% | 0% | -13% | ?
COc1ccc(C(=O)Nc2ccc3oc(-c4cccc5c(Br)cccc45)nc3c2)cc1 | 6% | -2% | 5% | 6% | -3%
O=C(NCCc1ccccc1)C(=O)NCC(c1cccnc1)N1CCN(c2ccc(F)cc2)CC1 (configuration not stated) | 11µM* | -4% | ? | ? | ?
Nc1ccc2nc(-c3ccc(O)cc3)sc2c1 | 1.3µM* | 2.5µM* | -7% | ? | -29%
COc1ccc(N2CC(NC(=O)c3cccs3)CC2=O)cc1 (configuration not stated) | 7% | -4% | -1% | 30% | -1%
O=C(NCCCN1CCCCC1)c1ccc2c(c1)sc1nc(-c3ccc(F)cc3)cn12 | -1% | 6% | 0% | ? | ?
O=C1CC(c2ccc(Cl)cc2)c2cc3c(cc2N1)OCCO3 (configuration not stated) | 14% | 27% | -3% | ? | -7%
COc1cc(NC(=O)c2cccc3c2C(=O)N(C2CCCCC2)C3)cc(OC)c1OC | 10% | 17% | 15µM* | ? | ?
CC1CCN(c2ccc(-c3cccc(NS(=O)(=O)c4ccc(F)cc4F)c3)nn2)CC1 | 10µM* | 10µM* | -7% | . | .
CN(Cc1ccccc1)S(=O)(=O)c1ccc(F)c(C(=O)Nc2cc(Cl)cc(Cl)c2)c1 | 25% | -11% | 14% | ? | ?
CC(C)N(C)C1CCN(S(=O)(=O)c2ccc3[nH]c(=O)ccc3c2)CC1 | 16% | 5% | 2% | 5% | 4%
Cc1ccc(-c2onc(C)c2C)cc1S(=O)(=O)NCc1ccc(N(C)C)cc1 | 1% | -1% | -9% | ? | -1%
Nc1ccc2oc(-c3ccccc3Br)nc2c1 | 13µM* | ? | -2% | ? | -2%
COCc1nn2cc(-c3ccc(C)cc3)nc2s1 | 10µM* | 10µM* | -11% | ? | -9%
SMILES | p53null 39C tox | p53null 32C kill | mTORC1 inh | PMP22 txn prim | S16 F2sN tox
COc1ccccc1NC(=O)c1sc2nc(C)c(C(=O)Nc3ccc(C)cc3C)c(-c3ccc(C)o3)c2c1N | -8% | 5% | -1% | -17% | 2%
CC1CCN(S(=O)(=O)c2ccc(C(=O)Nc3sc4c(c3C(N)=O)CC(C)(C)NC4(C)C)cc2)CC1 | 8% | 15% | 18µM* | ? | ?
Cc1oc(-c2cccc(Cl)c2)nc1CN1CCCC(C(=O)NCc2ccc(F)cc2)C1 (configuration not stated) | ? | -1% | 3% | ? | -16%
CSc1cccc(Nc2cc(C(=O)NCCc3ccc(Cl)cc3)c3ccccc3n2)c1 | ? | -8% | -8% | ? | -25%
CCOC(=O)c1ccc(NS(=O)(=O)c2cc(Br)cc3c2N(C(C)=O)C(C)C3)cc1 (configuration not stated) | 22% | 9% | 1% | ? | 0%
O=C(CCOc1ccccc1)N(Cc1cccnc1)c1nc2c(F)cccc2s1 | 13% | 5% | ? | ? | ?
O=C1c2[nH]nc(-c3ccccc3O)c2C(c2ccc(Cl)cc2)N1CCc1ccccc1 (configuration not stated) | 25µM* | 44% | 16µM* | ? | -27%
CCOc1ccc(N/C=C/C(=O)c2ccccc2)c([N+](=O)[O-])c1 | . | 6.3µM* | . | . | .
COc1cccc(N2CCN(S(=O)(=O)c3ccc(-c4cnc(C5CC5)o4)cc3)CC2)c1 | -25% | -10% | 0% | ? | 16µM*
CCOc1cccc(C2CC(=O)Nc3cc4c(cc32)OCCO4)c1 (configuration not stated) | 7% | 27% | 21µM* | ? | ?
O=C(Cn1c(=O)n(Cc2ccco2)c(=O)c2oc3ccccc3c21)Nc1ccc(F)cc1F | -3% | -11% | -1% | ? | -5%
COc1ccc(-n2c(SCc3nc(-c4ccc(Cl)cc4)no3)nnc2-c2ccncc2)cc1 | 33% | 31% | 6% | ? | ?
CCOC(=O)c1c(NC(=O)c2ccc(S(=O)(=O)N(CCOC)CCOC)cc2)sc2c1CC(C)(C)NC2(C)C | 5% | -4% | 12µM* | -32% | ?
COc1ccc(-c2ccc(CCC(=O)O)n2-c2ccccc2C(F)(F)F)cc1 | 19% | -1%[9.22 µM] | -4% | ? | -25%
Cn1cnc(S(=O)(=O)N2CCCC(C(=O)NCc3ccccc3Cl)C2)c1 (configuration not stated) | -3% | -6% | 7% | -5% | 18%
CCc1nc2scc(-c3cccs3)c2c(=O)o1 | 8% | 1% | . | . | .
CCc1nn(CC(=O)NCc2ccccc2Cl)c(=O)c2cccn12 | 16µM* | -20% | 2.6µM* | 3% | 2%
CCOC(=O)c1ccccc1NC(=O)n1ncc2cc(Cl)ccc21 | -11% | 1% | 2% | 10% | -2%
CCN1CCN(c2cc(C)c3cc(NC(=O)c4ccc(OC)c(OC)c4)ccc3n2)CC1 | -5% | 2% | ? | ? | 20µM*
Cc1cccc(NC(=O)CCCn2c(C)c3cnn(-c4ccccc4)c(=O)c3c2C)c1C | -7% | -3% | 1% | -22% | -4%
CCOc1ccc(S(=O)(=O)Nc2cccc(-c3ccc(N4CCC(C)CC4)nn3)c2)cc1 | ? | ? | -3% | . | .
CCCSc1ncc(Cl)c(C(=O)Nc2nc3ccc(OCC)cc3s2)n1 | 5% | 9% | 7% | -1% | 9%
